From PubChem BioAssay (Tox21)
Records with an inconclusive call do not appear. Active and inactive are the calls of the source. Unless noted, the call rests on the fitted dose curve; in most records, active means well fitted curve in the direction sought with a large enough effect in the repeat runs; inconclusive means weak or mixed curves; inactive means no such curve, though single readings can be large; an effect the other way counts as inactive or inconclusive.

Experiments:
[1] = molecular target: Thyrotropin receptor (Homo sapiens) (UniProt P16473); assay: qHTS assay to identify small molecule antagonists of the thyroid stimulating hormone receptor (TSHR) signaling pathway (AID 1259385; calls by dose curve; further: nearly all actives have a fitted effect of over 20% in size)
Chain of Thyrotropin receptor (Homo sapiens) (P16473 whole entry, looked up): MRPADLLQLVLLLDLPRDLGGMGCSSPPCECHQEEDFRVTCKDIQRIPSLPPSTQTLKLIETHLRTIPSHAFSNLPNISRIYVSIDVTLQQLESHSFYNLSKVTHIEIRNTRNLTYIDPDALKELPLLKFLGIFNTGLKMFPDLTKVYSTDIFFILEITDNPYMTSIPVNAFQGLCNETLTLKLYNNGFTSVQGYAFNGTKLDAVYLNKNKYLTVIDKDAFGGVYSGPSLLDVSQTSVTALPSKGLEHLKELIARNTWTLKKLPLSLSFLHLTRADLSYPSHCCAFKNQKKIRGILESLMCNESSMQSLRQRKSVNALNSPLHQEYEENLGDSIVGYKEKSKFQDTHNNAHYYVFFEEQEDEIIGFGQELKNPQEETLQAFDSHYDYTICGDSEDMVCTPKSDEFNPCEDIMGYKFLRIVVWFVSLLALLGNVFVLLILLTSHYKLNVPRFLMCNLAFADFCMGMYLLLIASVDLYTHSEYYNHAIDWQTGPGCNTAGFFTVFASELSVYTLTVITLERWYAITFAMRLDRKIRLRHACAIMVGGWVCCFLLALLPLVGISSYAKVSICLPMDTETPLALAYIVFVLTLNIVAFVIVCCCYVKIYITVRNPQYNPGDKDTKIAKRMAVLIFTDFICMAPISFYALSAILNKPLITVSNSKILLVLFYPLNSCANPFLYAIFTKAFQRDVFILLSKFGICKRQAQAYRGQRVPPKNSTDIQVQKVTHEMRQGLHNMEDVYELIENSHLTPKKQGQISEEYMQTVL
Outline: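 Antagonist mode: compound-treated TSHR-expressing HEK293 cells were stimulated with 1.5 ng/mL TSH (final) in presence of Ro20-1724 for 30 min at RT. HTRF cAMP detection after 1 h; each compound tested at 15 concentrations, triplicate.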

[2] = qHTS assay to identify small molecule agonists of the estrogen receptor alpha (ER-alpha) signaling pathway in the presence of an antagonist - cell viability counter screen (AID 1259386);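 further: series mostly up to about 92 µM; cells exposed to compounds for 22 h at 37 °C before the viability read; nearly all actives have a fitted effect of over 30% in size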
Outline: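 Using estrogen-depleted VM7Luc4E2 cells, the 15-concentration compound series was applied together with 10.0nM ICI-182,780 and incubated 22hr at 37C/5% CO2. Cell viability was then scored by CellTiter-Fluor.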

[3] = molecular target: Progesterone receptor (Homo sapiens) (UniProt P06401); assay: qHTS assay to identify small molecule agonists of the progesterone receptor (PR) signaling pathway (AID 1346784; calls by dose curve; further: nearly all actives have a fitted effect of over 30% in size)
Chain of Progesterone receptor (Homo sapiens) (P06401 whole entry, looked up): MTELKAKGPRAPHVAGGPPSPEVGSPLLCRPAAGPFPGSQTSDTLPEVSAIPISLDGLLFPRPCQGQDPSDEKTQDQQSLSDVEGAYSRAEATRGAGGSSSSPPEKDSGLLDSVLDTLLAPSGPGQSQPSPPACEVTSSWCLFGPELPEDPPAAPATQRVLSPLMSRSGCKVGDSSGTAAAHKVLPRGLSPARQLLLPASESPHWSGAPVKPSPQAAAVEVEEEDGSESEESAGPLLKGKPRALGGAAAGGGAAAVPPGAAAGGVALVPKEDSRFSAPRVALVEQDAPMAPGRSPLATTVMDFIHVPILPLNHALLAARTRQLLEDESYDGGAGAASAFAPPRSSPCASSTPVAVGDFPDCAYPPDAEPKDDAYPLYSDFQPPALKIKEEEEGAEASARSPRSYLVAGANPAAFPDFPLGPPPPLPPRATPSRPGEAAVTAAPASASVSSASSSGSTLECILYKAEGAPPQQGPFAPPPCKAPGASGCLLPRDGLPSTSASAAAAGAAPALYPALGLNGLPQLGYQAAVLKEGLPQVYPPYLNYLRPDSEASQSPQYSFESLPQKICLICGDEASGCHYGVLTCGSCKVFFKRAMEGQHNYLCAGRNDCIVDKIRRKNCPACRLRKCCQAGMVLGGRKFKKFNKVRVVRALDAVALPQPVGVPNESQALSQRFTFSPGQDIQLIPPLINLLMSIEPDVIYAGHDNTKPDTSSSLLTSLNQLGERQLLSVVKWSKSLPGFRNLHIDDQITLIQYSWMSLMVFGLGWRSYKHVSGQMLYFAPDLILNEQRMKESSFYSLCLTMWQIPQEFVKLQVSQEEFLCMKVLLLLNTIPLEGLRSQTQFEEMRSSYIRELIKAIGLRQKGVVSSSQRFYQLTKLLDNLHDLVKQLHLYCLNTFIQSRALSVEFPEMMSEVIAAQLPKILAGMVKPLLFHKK
Outline: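 Seed PR-UAS-bla HEK 293T cells (2% charcoal-stripped FBS), incubate 6 hr at 37C; add compounds in DMSO, 16 hr at 37C; add LiveBLAzer B/G substrate, 2 hr RT; read fluorescence intensity.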

[4] = molecular target: Progesterone receptor (Homo sapiens) (UniProt P06401); assay: qHTS assay to identify small molecule antagonists of the progesterone receptor (PR) signaling pathway (AID 1346795; active means well fitted inhibition curve with a large enough effect in the signal ratio in the repeat runs, not every such curve was filed as active; the % refers to the signal ratio)
Outline: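 Screening used a GripTite HEK293T line with PR-responsive UAS-beta-lactamase. Cells were challenged with compound in the presence of 1 nM R5020 final for 16 hr at 37C; B/G FRET substrate, 2 hr room temperature, fluorescence.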

[5] = qHTS assay to identify small molecule antagonists of the progesterone receptor (PR) signaling pathway - cell viability counter screen (AID 1346798); further: series mostly up to about 92 µM; nearly all actives have a fitted effect of over 50% in size
Outline: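 Measures cytotoxicity in parallel with the PR antagonist reporter read: HEK293T PR-UAS-bla cells get compound and R5020 for 16 hr, and remaining viable cells are quantified by CellTiter-Glo luminescence.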

[6] = qHTS assay to identify small molecule agonists of the progesterone receptor (PR) signaling pathway - cell viability counter screen (AID 1346799; calls by dose curve; further: nearly all actives have a fitted effect of over 45% in size)
Outline: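 Using the same plates as the PR reporter screen, HEK293T PR-UAS-bla cells received compounds for 16 hr at 37C and were then lysed with CellTiter-Glo; luminescence was read 30 min later at room temperature.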

[7] = qHTS assay to identify small molecule antagonists of the TGF-beta/Smad signaling pathway - cell viability counter screen (AID 1346824); further: nearly all actives have a fitted effect of over 50% in size
Outline: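 Cytotoxicity counter-screen run in the same wells as the beta-lactamase Smad reporter read: CellTiter-Glo luminescence after 30 min at room temperature. HEK 293T SBE-bla cells had 5 hr compound exposure at 37 C with TGF-beta1 (0.25 ng/mL stock).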

[8] = qHTS assay to identify small molecule agonists of the TGF-beta/Smad signaling pathway - cell viability counter screen (AID 1346829); further: top concentration of the series differs between compounds; nearly all actives have a fitted effect of over 45% in size
Outline: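 HEK 293T SBE-bla line, 5 hr compound exposure at 37 C, multiplexed CellTiter-Glo viability read by luminescence.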

[9] = qHTS assay to identify small molecule agonists of the TGF-beta/Smad signaling pathway (AID 1346859; active means well fitted activation curve with a large enough effect in the signal ratio in the repeat runs, not every such curve was filed as active; the % refers to the signal ratio; further: series mostly up to about 77 µM)
Outline: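 Beta-lactamase reporter activity downstream of Smad binding elements was measured in stably transfected HEK 293T cells; compounds were incubated for 5 hr, substrate for 2 hr at room temperature.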

[10] = molecular target: Thyrotropin-releasing hormone receptor (Homo sapiens) (UniProt P34981); assay: qHTS assay to identify small molecule antagonists of the thyrotropin-releasing hormone receptor (TRHR) signaling pathway (AID 1346877; active means well fitted inhibition curve with a large enough effect in the repeat runs, not every such curve was filed as active; further: series mostly up to about 51 µM)
Chain of Thyrotropin-releasing hormone receptor (Homo sapiens) (P34981 whole entry, looked up): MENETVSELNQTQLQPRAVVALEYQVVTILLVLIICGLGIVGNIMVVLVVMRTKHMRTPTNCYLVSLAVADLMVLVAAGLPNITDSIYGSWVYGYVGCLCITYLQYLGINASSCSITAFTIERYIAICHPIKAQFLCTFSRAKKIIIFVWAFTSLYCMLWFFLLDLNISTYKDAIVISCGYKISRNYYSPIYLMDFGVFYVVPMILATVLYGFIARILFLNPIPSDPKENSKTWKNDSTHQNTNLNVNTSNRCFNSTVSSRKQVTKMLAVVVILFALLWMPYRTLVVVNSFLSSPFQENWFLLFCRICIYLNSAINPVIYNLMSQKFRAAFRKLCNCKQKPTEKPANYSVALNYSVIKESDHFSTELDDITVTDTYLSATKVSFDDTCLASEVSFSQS
Outline: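 Calcium signal in dye-loaded TRHR/HEK293 cells; compounds added 5 min before TRH (1 nM final); fluorescence monitored 3 min at 1 s steps.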

[11] = molecular target: Thyrotropin-releasing hormone receptor (Homo sapiens) (UniProt P34981); assay: qHTS assay to identify small molecule agonists of the thyrotropin-releasing hormone receptor (TRHR) signaling pathway (AID 1346891; calls by dose curve;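 further: HEK293 cells expressing TRHR with calcium dye readout; series mostly up to about 58 µM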)
Outline: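 Overnight-plated (18 h, 37 °C, 5% CO2) TRHR-Hek293 cells; 2 h calcium dye at 37 °C; compound in DMSO; 3-min kinetic fluorescence read.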

[12] = Human pregnane X receptor (PXR) small molecule agonists, qHTS cell viability counter screen (AID 1346977); further: nearly all actives have a fitted effect of over 50% in size
Outline: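 After a 5hr pre-incubation, PXR-Luc HepG2 cells received compounds plus positive control in DMSO and were kept 24hr at 37C. Cell viability was quantified by fluorescence from CellTiter-Fluor added for the final hour.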

[13] = Caspase-3/7 induction in HepG2 cells by small molecules, qHTS assay (AID 1346978); further: nearly all actives have a fitted effect of over 15% in size
Outline: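 Caspase-3/7 induction was measured by Caspase-Glo 3/7 luminescence (30 min, room temperature) after a 17 hr compound exposure of wild-type HepG2 cells seeded at 2,000 per well and pre-incubated 5 hr.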

[14] = Caspase-3/7 induction in CHO-K1 cells by small molecules, qHTS cell viability counter screen (AID 1346979); further: nearly all actives have a fitted effect of over 35% in size
Outline: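 Multiplexed with Caspase-Glo 3/7 in CHO-K1 cells, this counter screen added CellTiter-Fluor after 16hr of compound exposure and recorded fluorescence 1hr later.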

[15] = Caspase-3/7 induction in CHO-K1 cells by small molecules, qHTS assay (AID 1346980); further: nearly all actives have a fitted effect of over 15% in size
Outline: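 Luminescent Caspase-Glo 3/7 read (30min, room temperature) quantified apoptosis induction. Cells were wild-type CHO-K1, treated with compound for 17hr at 37 C and 5% CO2.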

[16] = Caspase-3/7 induction in HepG2 cells by small molecules, qHTS cell viability counter screen (AID 1346981); further: series mostly up to about 92 µM; nearly all actives have a fitted effect of over 30% in size
Outline: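 After a 5-hr attachment period at 37 C and 5% CO2, wild-type HepG2 cells received compounds in DMSO. Sixteen hours later CellTiter-Fluor was dispensed and the fluorescent signal quantified after a further hour.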

[17] = molecular target: Nuclear receptor subfamily 1 group I member 2 (Homo sapiens) (UniProt O75469); assay: Human pregnane X receptor (PXR) small molecule agonists, qHTS assay (AID 1346982); further: nearly all actives have a fitted effect of over 35% in size; further: potency means the concentration at half of the fitted maximal effect
Chain of Nuclear receptor subfamily 1 group I member 2 (Homo sapiens) (O75469 whole entry, looked up): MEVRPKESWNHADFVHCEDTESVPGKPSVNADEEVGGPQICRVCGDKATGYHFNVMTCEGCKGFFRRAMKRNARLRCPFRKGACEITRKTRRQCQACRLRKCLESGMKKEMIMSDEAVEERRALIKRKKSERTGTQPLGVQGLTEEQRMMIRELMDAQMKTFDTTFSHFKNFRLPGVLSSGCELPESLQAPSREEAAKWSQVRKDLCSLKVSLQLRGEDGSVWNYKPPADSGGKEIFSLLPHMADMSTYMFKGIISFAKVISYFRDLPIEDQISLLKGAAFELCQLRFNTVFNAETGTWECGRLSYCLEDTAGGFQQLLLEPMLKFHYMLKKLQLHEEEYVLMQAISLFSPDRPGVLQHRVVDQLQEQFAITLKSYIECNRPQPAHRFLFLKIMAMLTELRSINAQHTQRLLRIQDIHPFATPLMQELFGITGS
Outline: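 Tox21 qHTS; PXR-Luc HepG2; compounds pinned from DMSO; 24 hr, 37 C; ONE-Glo luciferase detection, 30 min room temperature.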

[18] = molecular target: Nuclear receptor subfamily 1 group I member 2 (Homo sapiens) (UniProt O75469); assay: CYP3A4 induction through human pregnane X receptor (PXR) by small molecules, qHTS assay (AID 1346984); further: nearly all actives have a fitted effect of over 40% in size
Outline: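 Cells (DPX-2; HepG2 with PXR element plus CYP3A4-promoter luciferase) settled 5hr, then were treated 24hr at 37C. A 3hr, 3uM-final Luciferin-IPA step preceded luminescence measurement with One-Glo.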

[19] = molecular target: Nuclear receptor subfamily 1 group I member 2 (Homo sapiens) (UniProt O75469); assay: Human pregnane X receptor (PXR) activation by small molecules, qHTS assay (AID 1346985); further: nearly all actives have a fitted effect of over 40% in size
Outline: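 DPX-2 cells (HepG2 co-transfected with a PXR response element and a CYP3A4-promoter luciferase construct) were seeded at 2,000 per well, rested 5 hr at 37C, then exposed to DMSO-dissolved compounds for 24 hr. Activation was read as luciferase luminescence.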

[20] = molecular target: Nuclear receptor subfamily 1 group I member 2 (Rattus norvegicus) (UniProt Q9R1A7); assay: Rat pregnane X receptor (rPXR) activation by small molecules, qHTS assay (AID 1346983); details: rPXR luciferase reporter cells, One-Glo luminescence, 24 h; active compounds read high; further: nearly all actives have a fitted effect of over 20% in size
Chain of Nuclear receptor subfamily 1 group I member 2 (Rattus norvegicus) (Q9R1A7 whole entry, looked up): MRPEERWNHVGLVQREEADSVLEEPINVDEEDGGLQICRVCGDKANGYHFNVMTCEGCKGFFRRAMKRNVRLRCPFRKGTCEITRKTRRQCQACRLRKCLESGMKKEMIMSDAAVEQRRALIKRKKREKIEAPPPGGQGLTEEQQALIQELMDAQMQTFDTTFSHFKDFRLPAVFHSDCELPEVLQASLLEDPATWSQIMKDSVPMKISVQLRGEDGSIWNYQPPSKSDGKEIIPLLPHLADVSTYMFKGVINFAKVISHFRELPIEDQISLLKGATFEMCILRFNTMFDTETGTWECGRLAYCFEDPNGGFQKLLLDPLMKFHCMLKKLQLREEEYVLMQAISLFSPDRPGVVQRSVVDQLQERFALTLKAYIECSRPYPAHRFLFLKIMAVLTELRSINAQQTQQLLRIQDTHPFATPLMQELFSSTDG
Outline: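 Luminescent readout (One-Glo luciferase, 30 min room temperature) followed 24 hr compound treatment at 37 C of rPXR cells plated 2,000 per well and preincubated 5hr; qHTS format with compounds delivered in DMSO.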
On the % scale 0 is the no-effect control and ±100 the full control effect.

CC(C)(C)c1cc(CCC(=O)NN)cc(C(C)(C)C)c1O
active: Potency [17] 34.4 µM
inactive: outcome [1] | Potency [2] | Potency [3] | Potency [4] | Potency [5] | Potency [6] | outcome [7] | outcome [8] | outcome [9] | outcome [10] | outcome [11] | Potency [12] | Potency [13] | Potency [14] | outcome [15] | Potency [16]

CC/C=C\CC1=C(C)CCC1=O
active: Potency [17] 34.4 µM
inactive: outcome [1] | Potency [2] | Potency [3] | Potency [4] | Potency [5] | Potency [6] | outcome [7] | outcome [8] | outcome [9] | outcome [10] | outcome [11] | Potency [12] | Potency [13] | Potency [14] | outcome [15] | Potency [16]

COC(=O)CCc1ccc(OCC(O)CNC(C)C)cc1 (stereo not drawn)
inactive: outcome [1] | Potency [2] | Potency [3] | Potency [4] | Potency [5] | Potency [6] | outcome [7] | outcome [8] | outcome [9] | outcome [10] | outcome [11] | Potency [12] | Potency [14] | outcome [15] | Potency [16] | Potency [17]

O=C1O[C@@H]2[C@@H](O)[C@H](O)O[C@@H]2[C@H]1O
inactive: outcome [1] | Potency [2] | Potency [3] | Potency [4] | Potency [5] | Potency [6] | outcome [7] | outcome [8] | outcome [9] | outcome [10] | outcome [11] | Potency [12] | Potency [13] | Potency [14] | Potency [16] | Potency [17]

CCCCCCCCOS(=O)(=O)O
inactive: outcome [1] | Potency [2] | Potency [3] | Potency [4] | Potency [5] | Potency [6] | outcome [7] | outcome [8] | outcome [9] | outcome [10] | outcome [11] | Potency [13] | outcome [15] | Potency [16] | Potency [17]

O=C(NCC(O)CO)c1c(I)c(C(=O)NCC(O)CO)c(I)c(N(CCO)C(=O)CO)c1I (stereo not drawn)
inactive: outcome [1] | Potency [2] | Potency [3] | Potency [4] | Potency [5] | Potency [6] | outcome [7] | outcome [8] | outcome [9] | outcome [10] | outcome [11] | Potency [13] | Potency [14] | outcome [15] | Potency [16]

O=C(NCCc1c[nH]c2ccccc12)c1cccnc1
active: Potency [17] 26.6 µM
inactive: outcome [1] | Potency [2] | Potency [3] | Potency [4] | Potency [5] | Potency [6] | outcome [7] | outcome [8] | outcome [9] | outcome [10] | outcome [11] | Potency [12] | Potency [13] | Potency [14] | outcome [15] | Potency [16] | Potency [18] | Potency [19]

CCCCC(CC)COCCO (stereo not drawn)
inactive: outcome [1] | Potency [2] | Potency [3] | Potency [4] | Potency [5] | Potency [6] | outcome [7] | outcome [8] | outcome [9] | outcome [10] | outcome [11] | Potency [12] | Potency [13] | Potency [14] | Potency [16] | Potency [17]

CC(C)=CCOC(=O)c1ccccc1
inactive: outcome [1] | Potency [2] | Potency [3] | Potency [4] | Potency [5] | Potency [6] | outcome [7] | outcome [8] | outcome [9] | outcome [10] | outcome [11] | Potency [12] | Potency [13] | Potency [14] | outcome [15] | Potency [17]

O=C(O)c1cc(Cl)cc([N+](=O)[O-])c1Cl
inactive: outcome [1] | Potency [2] | Potency [3] | Potency [4] | Potency [5] | Potency [6] | outcome [7] | outcome [8] | outcome [9] | outcome [11] | Potency [12] | Potency [13] | Potency [14] | outcome [15] | Potency [16] | Potency [17]

Cc1ccccc1N=O
inactive: outcome [1] | Potency [2] | Potency [3] | Potency [4] | Potency [5] | Potency [6] | outcome [7] | outcome [8] | outcome [9] | outcome [10] | outcome [11] | Potency [12] | Potency [14] | outcome [15] | Potency [16] | Potency [17]

N[C@@H](COP(=O)(O)O)C(=O)O
inactive: activity change, negative = inhibition [1] -0.736% [at 19 µM] | activity change, negative = cytotoxicity [2] 0.187% [at 19 µM] | activation [3] 0.26% [at 19 µM] | activity change, negative = inhibition [4] 6.07% [at 18.9 µM] | activity change, negative = cytotoxicity [5] -0.532% [at 18.9 µM] | activity change, negative = cytotoxicity [6] 13.8% [at 19 µM] | viability change, negative = cytotoxic [7] -0.3% [at 15.8 µM] | activity change, negative = cytotoxicity [8] 0.5% [at 15.8 µM] | activation [9] -0.654% [at 15.8 µM] | activation [11] -0.175% [at 11.8 µM] | activity change, negative = cytotoxicity [12] 17.9% [at 19 µM] | caspase activation [13] 0.675% [at 19 µM] | activity change, negative = cytotoxicity [14] 4.45% [at 19 µM] | caspase-3/7 activation [15] 0.116% [at 19 µM] | activity change, negative = cytotoxicity [16] 5.73% [at 19 µM] | activation [17] 9.49% [at 19 µM] | Potency [18] | Potency [19]

CCCCCCN
inactive: outcome [1] | Potency [2] | Potency [3] | Potency [4] | Potency [5] | Potency [6] | outcome [7] | outcome [8] | outcome [9] | outcome [10] | outcome [11] | Potency [12] | Potency [13] | Potency [14] | outcome [15] | Potency [16] | Potency [17]

CCOc1cc(NC(C)=O)ccc1C(=O)OC
inactive: outcome [1] | Potency [2] | Potency [3] | Potency [4] | Potency [5] | Potency [6] | outcome [7] | outcome [8] | outcome [9] | outcome [10] | outcome [11] | Potency [12] | Potency [13] | Potency [14] | outcome [15] | Potency [16] | Potency [17] | Potency [18] | Potency [19]

CCN(C)C(=O)Oc1cccc([C@H](C)N(C)C)c1
inactive: outcome [1] | Potency [2] | Potency [3] | Potency [4] | Potency [5] | Potency [6] | outcome [7] | outcome [8] | outcome [9] | outcome [10] | outcome [11] | Potency [12] | Potency [14] | Potency [16] | Potency [17] | max activation [20] 7.36% | Potency [19]

CC(=O)N[C@@H](CCC(=O)O)C(=O)O
inactive: outcome [1] | Potency [2] | Potency [3] | Potency [4] | Potency [5] | Potency [6] | outcome [7] | outcome [8] | outcome [9] | outcome [11] | Potency [12] | Potency [13] | Potency [14] | outcome [15] | Potency [16] | Potency [17] | Potency [18] | Potency [19]
